# Laboratory results taken from PubChem BioAssay.
# “And” between values parts separate entries of the source, which are not always exact repeats. Identical values can stand only once. The source made the active and inactive calls.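 How the source made its calls, unless noted: active means thallium flux through the channel raised or lowered by more than 3 SD from vehicle-only wells, actives on both sides; inactive means the rest.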
# Columns and labels:
# [1] = liver-stage malaria parasite growth inhibition, primary screen, cell-based, HepG2, luciferase luminescence, HepG2 viability (AID 624349; in the data active means parasite load remaining mostly below about 12%, no sharp cut-off; inactive means mostly above about 10%;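 further: 100% = mean of DMSO negative control wells on the same plate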); details: P. berghei liver stage in HepG2, luciferase luminescence, concentration not given here; parasite load remaining: stronger effect = lower value; viability: measured here: HepG2 viability without parasites
# [2] = Cy5 fluorescence interference with SSB-bound oligo, artefact control for HCV NS3 helicase inhibitor project, biochemical, NIH Clinical Collection, E. coli SSB (AID 743268; call rule not given here)
# [3] = system: Hepatitis C virus NS3 helicase; assay: HCV NS3 helicase inhibitors, primary screen, biochemical, fluorescence polarization, NIH Clinical Collection (AID 743270; call rule not given here); details: NS3 helicase binding to Cy5-dT15 DNA, stronger effect = higher value, concentration not given here
# [4] = molecular target: Single-stranded DNA-binding protein (Escherichia coli (strain K12)) (UniProt P0AGE0); assay: E. coli SSB displacement from DNA, counter-screen for HCV NS3 helicase inhibitor project, biochemical, fluorescence polarization, NIH Clinical Collection (AID 743271; in the data active means inhibition above about 28%); details: stronger effect = higher value, concentration not given here
# [5] = fluorescence interference in NS3h assay format, artefact control for HCV NS3 helicase inhibitor project, biochemical, NIH Clinical Collection (AID 743272; call rule not given here;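 further: HCV NS3 helicase with a Cy5 labelled single stranded DNA probe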); details: fluorescence interference counterscreen, stronger effect = lower value
# [6] = system: Neuropilin-2 / VEGF-C interaction (human); assay: inhibitors of NRP2–VEGF-C binding, biochemical, microplate binding format, z-score (AID 743281; call rule not given here); details: microplate NRP2/VEGF-C binding assay; stronger effect = lower value
# [7] = modulation of C. elegans fzo-1 (AID 1259413; call rule not given here;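 further: fzo-1 mutant C. elegans worms in liquid wells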); details: C. elegans fzo-1 modulator screen, mean read-out; stronger effect = higher value
# F380Y = assay: modulators of BK channel variants, profiling panel, selectivity assay, cell-based, U2OS BacMam, thallium flux, beta subunits (AID 1259406); details: at 30 µM;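 further: initial slope of Thallos dye fluorescence rise after thallium is added; log ratio against the mean of 0.3% DMSO vehicle wells on the same plate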
# F380Y/beta1 = assay: as above; details: at 30 µM
# F380Y/beta2Delta = assay: as above; details: at 30 µM
# F380Y/beta4 = assay: as above; details: at 30 µM
# [8] = molecular target: Calcium-activated potassium channel subunit alpha-1 (Homo sapiens) + Leucine-rich repeat-containing protein 26 (Homo sapiens) (UniProt Q12791+Q2I0M4); assay: as above; details: F380Y/Slo1WT/gamma1, at 30 µM
# R275C = assay: as above; details: at 30 µM
# R275C/beta1 = assay: as above; details: at 30 µM
# R275C/beta2Delta = assay: as above; details: at 30 µM
# R275C/beta4 = assay: as above; details: at 30 µM
# R275C/Slo1WT/beta2 = assay: as above; details: at 30 µM
# [9] = survival rescue of mitochondrial mutant cells in low glucose, primary screen, MELAS cybrids, Rieske KO mouse fibroblasts, CellTiter-Glo (AID 1508586;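 active means mean z-score across replicates of 1.96 or higher in either the MELAS or the Rieske mutant cell line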;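 further: z relative to plate mean and SD of compound and empty wells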)
# [10] = viability rescue of complex I mutant cybrids, primary screen, cell-based, galactose medium, ATP luminescence (AID 1645843;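 active means z-score of at least 1.8 in each of two replicates, scored against plate mean and spread of sample wells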;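 further: positive z means more ATP and so rescue of galactose-driven cybrid death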); details: complex I mutant cybrid cells, 72 h, stronger effect = higher value
# [11] = sensitizers of A549 cells to miR-34 induction, primary screen, imaging, A549 dox-inducible miR-34, nuclei and caspase counts (AID 1347080;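 active means compounds whose cell count with miR-34 switched on is under 0.7 times the count with it off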); details: A549 miR-34 inducible, Hoechst nuclei count, 48 h
# [12] = MELAS cybrid survival, CellTiter-Glo 48 h, stronger effect = higher value
# [13] = Rieske KO mouse fibroblast survival, CellTiter-Glo 72 h
# Sequence of Calcium-activated potassium channel subunit alpha-1 (Homo sapiens) + Leucine-rich repeat-containing protein 26 (Homo sapiens) (Q2I0M4 whole entry, looked up, one chain of several): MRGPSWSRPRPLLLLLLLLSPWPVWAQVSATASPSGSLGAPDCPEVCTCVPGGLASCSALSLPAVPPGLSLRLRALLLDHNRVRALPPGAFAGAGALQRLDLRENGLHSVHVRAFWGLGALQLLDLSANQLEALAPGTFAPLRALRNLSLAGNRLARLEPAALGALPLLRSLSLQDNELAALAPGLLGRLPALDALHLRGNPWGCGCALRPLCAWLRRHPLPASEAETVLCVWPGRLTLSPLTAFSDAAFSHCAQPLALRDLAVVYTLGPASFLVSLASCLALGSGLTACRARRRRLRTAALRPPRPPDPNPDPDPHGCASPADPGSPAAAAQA
smiles,measurement,setting,value
CC1(C)C[C@@H]1C(=O)N/C(=C\CCCCSC[C@H](N)C(=O)O)C(=O)O,parasite load remaining,[1],86.6% (inactive)
same,viability,[1],71.9%
same,fluorescence ratio,[2],1.03 (inactive)
same,inhibition,[3],0.4% (inactive)
same,inhibition,[4],-0.1% (inactive)
same,fluorescence ratio,[5],1.01 (inactive)
same,z-score,[6],-0.458 (inactive)
same,mean signal,[7],226 (inactive)
same,log fold change Tl+ flux,F380Y,0.00013 (inactive)
same,log fold change Tl+ flux,F380Y/beta1,0.0415 (inactive)
same,log fold change Tl+ flux,F380Y/beta2Delta,0.0097 (inactive)
same,log fold change Tl+ flux,F380Y/beta4,-0.0167 (inactive)
same,log fold change Tl+ flux,[8],-0.0144 (inactive)
same,log fold change Tl+ flux,R275C,-0.0675 (inactive)
same,log fold change Tl+ flux,R275C/beta1,0.00997 (inactive)
same,log fold change Tl+ flux,R275C/beta2Delta,0.0368 (inactive)
same,log fold change Tl+ flux,R275C/beta4,0.0142 (inactive)
same,log fold change Tl+ flux,R275C/Slo1WT/beta2,0.00806 (inactive)
CC(C(O)c1ccc(O)cc1)N1CCC(Cc2ccccc2)CC1 (stereo not drawn),fluorescence ratio,[2],1.03 (inactive)
same,inhibition,[3],-6.73% (inactive)
same,inhibition,[4],-4.72% (inactive)
same,fluorescence ratio,[5],0.98 (inactive)
same,z-score,[6],-0.156 (inactive)
same,mean signal,[7],233 (inactive)
same,z-score,[9]; [12],-0.121 (inactive) and -0.969 (inactive) and -0.489 (inactive)
same,z-score,[9]; [13],-0.18 and -0.279 and 1.18
same,z-score,[10],-1.16 (inactive) and -1.04 (inactive) and -0.25 (inactive)
same,log fold change Tl+ flux,F380Y,0.0449 (inactive)
same,log fold change Tl+ flux,F380Y/beta1,-0.0111 (inactive)
same,log fold change Tl+ flux,F380Y/beta2Delta,0.00326 (inactive)
same,log fold change Tl+ flux,F380Y/beta4,0.0228 (inactive)
same,log fold change Tl+ flux,[8],-0.0962 (active)
same,log fold change Tl+ flux,R275C,-0.193 (active)
same,log fold change Tl+ flux,R275C/beta1,-0.0365 (inactive)
same,log fold change Tl+ flux,R275C/beta2Delta,-0.218 (active)
same,log fold change Tl+ flux,R275C/beta4,-0.0303 (inactive)
same,log fold change Tl+ flux,R275C/Slo1WT/beta2,0.00646 (inactive)
O=c1c(O[C@@H]2O[C@H](CO)[C@@H](O)[C@H](O)[C@H]2O)c(-c2ccc(O)c(O)c2)oc2cc(O)cc(O)c12,parasite load remaining,[1],52.7% (inactive)
same,viability,[1],69.6%
same,fluorescence ratio,[2],0.86 (inactive)
same,inhibition,[3],2.77% (inactive)
same,inhibition,[4],12.2% (inactive)
same,fluorescence ratio,[5],0.99 (inactive)
same,z-score,[6],-0.152 (inactive)
same,mean signal,[7],249 (inactive)
same,log fold change Tl+ flux,F380Y,-0.0619 (inactive)
same,log fold change Tl+ flux,F380Y/beta1,0.0645 (inactive)
same,log fold change Tl+ flux,F380Y/beta2Delta,-0.0137 (inactive)
same,log fold change Tl+ flux,F380Y/beta4,-0.0759 (inactive)
same,log fold change Tl+ flux,[8],0.0381 (inactive)
same,log fold change Tl+ flux,R275C,0.0103 (inactive)
same,log fold change Tl+ flux,R275C/beta1,0.0316 (inactive)
same,log fold change Tl+ flux,R275C/beta2Delta,0.0226 (inactive)
same,log fold change Tl+ flux,R275C/beta4,0.0307 (inactive)
same,log fold change Tl+ flux,R275C/Slo1WT/beta2,-0.0065 (inactive)
O=c1[nH]c(=O)n(C2CC(O)C(CO)O2)cc1F (stereo not drawn),parasite load remaining,[1],68.3% (inactive)
same,viability,[1],115%
same,fluorescence ratio,[2],1.03 (inactive)
same,inhibition,[3],-1.36% (inactive)
same,inhibition,[4],1.81% (inactive)
same,fluorescence ratio,[5],1.04 (inactive)
same,fold change,"[11]; stronger effect = lower value, cell number ratio, induced over uninduced",1.17 (inactive) and 1.12 (inactive)
same,fold change,[11]; measured here: relative caspase fold change +Dox/-Dox,3.66 and 0.771
same,cell count,"[11]; measured here: total cells with miR-34 induction, stronger effect = lower value",2970 and 2380
same,cell count,[11]; measured here: total cells without miR-34 induction,2550 and 2130
same,z-score,[9]; [12],-0.408 (inactive)
same,z-score,[9]; [13],0.487
same,z-score,[10],-1.07 (inactive)
same,log fold change Tl+ flux,F380Y,-0.00405 (inactive)
same,log fold change Tl+ flux,F380Y/beta1,0.0394 (inactive)
same,log fold change Tl+ flux,F380Y/beta2Delta,0.0245 (inactive)
same,log fold change Tl+ flux,F380Y/beta4,0.0173 (inactive)
same,log fold change Tl+ flux,[8],-0.00699 (inactive)
same,log fold change Tl+ flux,R275C,0.0218 (inactive)
same,log fold change Tl+ flux,R275C/beta1,0.000317 (inactive)
same,log fold change Tl+ flux,R275C/beta2Delta,0.0028 (inactive)
same,log fold change Tl+ flux,R275C/beta4,-0.0029 (inactive)
same,log fold change Tl+ flux,R275C/Slo1WT/beta2,-0.136 (active)
